Measurements reported in article PMC7819943, “Rice protein-binding microarrays: a tool to detect cis-acting elements near promoter regions in rice”.
Over roughly 35,000 sequences, “fluorescence intensity (a.u.)” has its median near 10,000; the highest 2% begin near 52,000. What follows is part of a selection rich in the highest values, with near analogues and random picks from the rest.

target: T1, OsWOX13 (Oryza sativa, UniProt Q5QMM3 1-267); assay: protein-binding microarray (RPBM); PBS, 2% BSA, 51.3 ng/ul salmon testes DNA, 50 uM zinc acetate, 200 nM TF, 25 C, 1 h; high values mean tight binding; details: protein: recombinant; tags: N-terminal polyhistidine and DsRed monomer fusion (pET32a); label: CyDye5-dUTP incorporated in the synthesized complementary strand; 3' TTTTT single-stranded linker to array surface; dsDNA, one strand shown
T1 sequence: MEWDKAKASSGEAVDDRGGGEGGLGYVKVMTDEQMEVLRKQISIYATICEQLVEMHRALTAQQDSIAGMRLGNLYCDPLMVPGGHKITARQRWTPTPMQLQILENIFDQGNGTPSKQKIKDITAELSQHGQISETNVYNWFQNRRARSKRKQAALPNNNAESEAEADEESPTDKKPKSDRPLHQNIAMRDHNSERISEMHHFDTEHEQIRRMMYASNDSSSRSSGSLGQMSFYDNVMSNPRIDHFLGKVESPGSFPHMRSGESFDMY
Summary of the method: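 Binding signal is reported as fluorescence intensity per feature (arbitrary units) from an Axon 4000B scanner. Incubation used 200 nM of each Ni–NTA-purified, N-terminally polyhistidine- and DsRed-fused transcription factor from E. coli BL21-CodonPlus on a double-stranded custom Agilent array for 1 h at 25 °C, with 50 µM zinc acetate in the buffer, followed by washing.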

Row | Sequence | binding signal
1 | TGTAACAAACAGGCTGTAACGGCACCGTAATAAACCCAACCGGAGTCACCTAGTGCAG | 6570 fluorescence intensity (a.u.)
2 | AATCATTTAAAACATTGATTTTATTTGACGATAAAACTAGCGGAGTCACCTAGTGCAG | 4690 fluorescence intensity (a.u.)
3 | GTATTAATCACATTTCATTTCAACTTTTGATTCTGATATGCGGAGTCACCTAGTGCAG | 5200 fluorescence intensity (a.u.)
4 | GTGCTCTAATTATTTGTATCTTACAGATAGATGACAGAGCCGGAGTCACCTAGTGCAG | 19100 fluorescence intensity (a.u.)
5 | GCTAATTTATACAATAGTTGCTTACTATAGAATTAATGCACGGAGTCACCTAGTGCAG | 27200 fluorescence intensity (a.u.)
6 | ATTAATTAATTAGTGATCATACATAATTGAGGTGATTTATCGGAGTCACCTAGTGCAG | 65000 fluorescence intensity (a.u.)
7 | TTTAAGATCATGATTAACATGACATTGAAGCATTACCACGCGGAGTCACCTAGTGCAG | 5610 fluorescence intensity (a.u.)
8 | AATTTGATTGATTTTACTCTCGAGCCAATTGAGATGTCTGCGGAGTCACCTAGTGCAG | 64800 fluorescence intensity (a.u.)
9 | GTTAATTAATTATATTATAATAATTCTCTCAATTTGTCGCCGGAGTCACCTAGTGCAG | 65500 fluorescence intensity (a.u.)
10 | TATAATTGAATAAATTTTCATATTATATTTATCTTGTGTTCGGAGTCACCTAGTGCAG | 63100 fluorescence intensity (a.u.)
11 | GTAGATATTGATGATTTATATAACTTTGTTGTTGATGACTCGGAGTCACCTAGTGCAG | 14500 fluorescence intensity (a.u.)
12 | CTTATGATTTTATTTAACCTGGTTTTGAAAGACAGGGGTTCGGAGTCACCTAGTGCAG | 18100 fluorescence intensity (a.u.)
13 | ATCGTAGTGTAATTACACTGTAACTTATATGTAATTACACCGGAGTCACCTAGTGCAG | 12100 fluorescence intensity (a.u.)
14 | ACCAATATATATATACTAATTAAATTTGTGGAACTTGGATCGGAGTCACCTAGTGCAG | 4420 fluorescence intensity (a.u.)
15 | ATCAATCTCAATGGTTAAATGATTGATCTATCATAATTCACGGAGTCACCTAGTGCAG | 22100 fluorescence intensity (a.u.)
16 | GTGGCTGTGATTGTGTGATTGTGTACCTGTTTGTAGTGAACGGAGTCACCTAGTGCAG | 20500 fluorescence intensity (a.u.)
17 | CTCAGATTTGATCAGTGGTAATTTCTCATGTAATCTCATTCGGAGTCACCTAGTGCAG | 10500 fluorescence intensity (a.u.)
18 | AAGACGGTAATAGACTGTGCGAGTTGAACATGCAACTCTACGGAGTCACCTAGTGCAG | 7360 fluorescence intensity (a.u.)
19 | TTTGATTTATATGCCATTGCCTTTGCTGAACAGAAAAGCTCGGAGTCACCTAGTGCAG | 37600 fluorescence intensity (a.u.)
20 | TTCCGATTGAGGAATGTTATTCACACAAGCGCAGGAGATGCGGAGTCACCTAGTGCAG | 4130 fluorescence intensity (a.u.)
21 | ATAATTGAAAATTGATTAGAGTACCTTTTGATGAGATAGCCGGAGTCACCTAGTGCAG | 57300 fluorescence intensity (a.u.)

Row | Sequence | binding signal
22 | CAATTGTCCGGATTGAGATATGACTGAAGCGGATGCTGGACGGAGTCACCTAGTGCAG | 3220 fluorescence intensity (a.u.)
23 | AATTAAATAAATTATAATTTATTTTATTGAGATTTGATTTCGGAGTCACCTAGTGCAG | 41300 fluorescence intensity (a.u.)
24 | ATAATTAGATTAAAATAGATTTTACCCGTTGCAATGCACGCGGAGTCACCTAGTGCAG | 56200 fluorescence intensity (a.u.)
25 | AGAAATTGAACGTGATTAACGGGGAGGGCACTAGTGAGGCCGGAGTCACCTAGTGCAG | 53000 fluorescence intensity (a.u.)
26 | TATTTTCAATTATAGGTCTAATTGTTTTATTTAGGTGATTCGGAGTCACCTAGTGCAG | 20500 fluorescence intensity (a.u.)
27 | TCCATTTATCCCGATAATTTGTACTACATTTGTATAGGCCCGGAGTCACCTAGTGCAG | 5670 fluorescence intensity (a.u.)
28 | TTCGTAAATTTGATCGAATTTGGCTTTTAGACGCTGGACACGGAGTCACCTAGTGCAG | 19200 fluorescence intensity (a.u.)
29 | GTTACTGTGATTTGTTTCACGAAGCCCCATGTTTTGAGCCCGGAGTCACCTAGTGCAG | 11700 fluorescence intensity (a.u.)
30 | TTTGACAAATTTGACAACTCCTCTAGCTCCCACTGCTACTCGGAGTCACCTAGTGCAG | 38200 fluorescence intensity (a.u.)
31 | AATAATTGAATATATTTTCATAATAAATTTGTCTTGGGTTCGGAGTCACCTAGTGCAG | 44400 fluorescence intensity (a.u.)
32 | TATATTTAATTATTGATTTGATGTAACCAATTTAGTATTACGGAGTCACCTAGTGCAG | 23400 fluorescence intensity (a.u.)
33 | TTTTCTGGTGGCAAGATGATTGAGATATACACCTTGAAGTCGGAGTCACCTAGTGCAG | 7690 fluorescence intensity (a.u.)
34 | ATTGCGTGCTTGATTAATTAGTTTCTACCAACAATTTCTCCGGAGTCACCTAGTGCAG | 8110 fluorescence intensity (a.u.)
35 | ATTGATGGGTACATTGAGATGGAGCTGTTTGGACAAGTTGCGGAGTCACCTAGTGCAG | 7520 fluorescence intensity (a.u.)
36 | CTTGATTTATTATTTACCATGTTAGAAATGTTTATTTATACGGAGTCACCTAGTGCAG | 29600 fluorescence intensity (a.u.)
37 | TAATATTATATTTAATTTGCATTATTTTAAATATAGTACCCGGAGTCACCTAGTGCAG | 3730 fluorescence intensity (a.u.)
38 | TATAACTAAAATTATATTTGTAAGTTTAGTTGATATGACACGGAGTCACCTAGTGCAG | 6390 fluorescence intensity (a.u.)
39 | CTTAATTAACACTCGTAAGATTGACAAATAGTTGAATATCCGGAGTCACCTAGTGCAG | 60300 fluorescence intensity (a.u.)
40 | TTAATAATTATTGTAAAATTTAATTTATATTTATTTGAATCGGAGTCACCTAGTGCAG | 22600 fluorescence intensity (a.u.)
41 | GTTTGATGAGTCCGGAATAGCATATAGCACATGGAATTGGCGGAGTCACCTAGTGCAG | 3510 fluorescence intensity (a.u.)
42 | CTACAATTTATCATAAACTTGATAAAATATAAACAAATTCCGGAGTCACCTAGTGCAG | 4240 fluorescence intensity (a.u.)
